Measurements taken from the supplement of paper PMC6555819.

Columns and labels:
Test in all cases: PBM binding z-score (relative to random genomic background probes); higher = stronger binding; sequences stand for … in GC…GCGATTGACAGCGTAGAATGAAGG
[1] = tested on: RARb homodimer (NR concentration 270 nM)
In short: (§1)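 Antibodies against each partner of ligand-free nuclear receptor dimers (one per run) detected binding on custom Agilent 4×180K protein-binding microarrays after 1 h incubation. The double-stranded probes had 34-nt variable regions carrying direct-repeat seeds, single-nucleotide variants, half-site ablations and random human genomic background sequences. Binding z-scores, from regression-normalized fluorescence, use the random background probes as reference.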

[2] = tested on: RARg:RXRa (NR concentration 270 nM, RXRa partner concentration 90 nM)
In short: as §1

[3] = tested on: RARg homodimer (NR concentration 270 nM)
In short: as §1

[4] = tested on: RXRa DBDmut IVT, anti-RXR (DBD mutation: RXRa K156A/R161A, NR concentration 90 nM)
In short: as §1

[5] = tested on: RXRa homodimer (NR concentration 180 nM)
In short: as §1

[6] = tested on: THRa:RXRa (NR concentration 90 nM, RXRa partner concentration 90 nM)
In short: as §1

[7] = tested on: THRa homodimer (NR concentration 90 nM)
In short: as §1

[8] = tested on: VDR homodimer (NR concentration 270 nM)
In short: as §1

| Sequence | PBM binding z-score [1] | PBM binding z-score [2] | PBM binding z-score [3] | PBM binding z-score [4] | PBM binding z-score [5] | PBM binding z-score [6] | PBM binding z-score [7] | PBM binding z-score [8] |
| --- | --- | --- | --- | --- | --- | --- | --- | --- |
| TAGCCTAGGTCATGCGGGCCAGTAGAGTGTCGGC | 3.12 | 3.98 | 4.71 | 0.541 | 3.5 | 2.96 | 0.801 | 0.486 |
| ATATATAGGTTAAGGGTCATTCAGGTTGGTTCGC | 4.27 | 4.98 | 4.04 | 2.17 | 6.8 | 3.86 | 2.03 | 4.9 |
| GCTGCTAGGTCAACTGATGGTCAGCTTAAGCTCG | 3.69 | 5.24 | 5.28 | 1.76 | 3 | 3.07 | 0.988 | -0.0541 |
| CCAGACAGGTTAGAAGGTAACTCAGCCTCGATTA | 0.786 | 0.637 | 0.641 | 0.0628 | 0.699 | 0.493 | 0.212 | 0.658 |
| TCTTGTAGATCAATAGAGGTTAAGAACGTGCGCT | 1.05 | 0.792 | 0.716 | 0.923 | 1.54 | 2.33 | -0.182 | 0.37 |
| TCATATAGGTAAAGCTGAAAGTCGAACGATATGA | -0.67 | 0.267 | 0.377 | 0.431 | 0.587 | -0.286 | -1.16 | -0.537 |
| CTACCAAGGTGAACAAGGTCGTTCATTACTATTC | 2.93 | 2.18 | 1.75 | 2.32 | 2.27 | 3.56 | 2.2 | 3.38 |
| TCATATGGGTAAATGCTAGGTGAAAGTCCGATCT | 0.561 | 0.294 | -0.0205 | 0.923 | 0.517 | 1.38 | 0.395 | -0.156 |
| ACTATTAGTTGACTTAGGGCAACTGATACGACGC | 0.726 | 0.872 | 1.07 | 0.417 | 0.497 | 1.31 | 0.235 | 0.0906 |
| CCTACTGGGCCACAAAGGTCATTGATGCCGATAA | 4.64 | 5.33 | 4.68 | 1.13 | 6.32 | 3.38 | 0.818 | 3.31 |
| CGAACTAGTTCATCCAGGACAGTGAATACATTGA | 0.846 | 1.12 | 1.39 | 3.28 | 0.593 | 2.23 | 1.07 | 3.24 |
| CTCGAAAGGTCGTGCTCAGGTGAGTAAACCAAAC | 2.84 | 5.23 | 4.05 | 1.99 | 4.99 | 4.08 | 0.933 | 0.941 |
| TCAGACAGGTGAAGATAACTCAGGTACGCAGTCG | 0.661 | 0.712 | 0.748 | 1.15 | 1.13 | 0.737 | 0.4 | 0.623 |
| CCTGTTAGGTCAATGGTCAGCTAAAGCAGCTCGC | 3.5 | 4.07 | 4.93 | 2.35 | 2.63 | 3.16 | 2.18 | 0.926 |
| CGAACTAGGTCAAGGACAGTGACTCTCCGCACGC | 3.26 | 3.85 | 4.74 | 1.45 | 2.69 | 3.31 | 2.26 | 0.341 |
